Laboratory results taken from PubChem BioAssay.
Records with an inconclusive call do not appear. Active and inactive are the calls of the source.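 The calls were made as follows, unless noted: active = percent response above a set limit, the screen-wide mean plus 3 SD (cut at about 130% in these data); inactive = the rest.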

Tests used:
[1] = yeast TOR pathway RPL19A-GFP modulators, primary screen, cell-based, S. cerevisiae, multiplex flow cytometry (AID 1862; in the data active = percent of DMSO control GFP below about 86%;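 also: lower values mimic rapamycin by blocking the RPL19A rise seen in DMSO cells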); conditions: S. cerevisiae RPL19A-GFP strain, flow cytometry fluorescence, 3 h; at 10 µM; stronger effect = lower value
[2] = modulators of MEP2-GFP levels in yeast, primary screen, S. cerevisiae, multiplex flow cytometry (AID 1867;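 active = GFP response, as percent of the DMSO control, above the screen-wide mean plus 3 SD, about 139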;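 also: median GFP channel fluorescence of barcode-gated MEP2-GFP cells measured by flow cytometry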); conditions: S. cerevisiae MEP2-GFP strain, 3 h, at 10 µM, stronger effect = higher value, 100% means same as DMSO wells
[3] = modulators of CIT2-GFP expression in yeast, primary screen, S. cerevisiae, GFP fusion, multiplex flow cytometry (AID 1870); conditions: 3 h, at 10 µM, stronger effect = higher value;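 also: barcoded CIT2-GFP strain pooled with four other GFP strains with rapamycin as positive control; median GFP fluorescence per well over plate mean of DMSO wells so 100% = DMSO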
[4] = modulators of LAP4-GFP expression in yeast, primary screen, S. cerevisiae, multiplex flow cytometry (AID 1873;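 active = GFP signal, as percent of the solvent control, above the screen mean plus 3 SD, about 149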); conditions: 3 h, at 10 µM, stronger effect = higher value
[5] = modulators of AGP1-GFP expression in yeast TOR pathway, primary screen, cell-based, multiplex flow cytometry, S. cerevisiae (AID 1887;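 active = GFP signal above the screen-wide mean plus 3 SD, that is over about 124.5% of the solvent control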;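 also: AGP1-GFP fusion strain of S. cerevisiae within a five-strain barcoded multiplex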); conditions: 3 h, at 10 µM, stronger effect = higher value
[6] = inhibitors of CD8+ T cell-vesicle binding, pilot screen, LFA-1/ICAM-1 modulator project, MLPCN validation set, flow cytometry (AID 2523;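 active = response below a set limit, under 55% cells CD8-positive and vesicle-bound, and CD8 cells' 90th-percentile brightness under 279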;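 as to vesicle binding response: mean PE anti-B7-1 fluorescence of CD8+ cells relative to row control; 100% = QL9-loaded vesicles with DMSO vehicle in the same plate row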); conditions: 2C mouse CD8+ T cells, at 7 µM, stronger effect = lower value; double positive events: measured here: CD8+/vesicle+ event percentage
[7] = target: Integrin beta-1 (Homo sapiens) + Integrin alpha-4 (Homo sapiens) (UniProt P13612+P05556); experiment: inhibition of HUTS-21 binding to VLA-4, pilot screen, VLA-4 allosteric modulator project, U937 cells, HUTS-21 mAb, flow cytometry, validation set (AID 2674;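 active = inhibition above 50%, about 3 SD of the validation set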;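 also: antibody binding induced by the VLA-4 ligand LDV present at three times its Kd; 0% = LDV ligand with antibody and no compound and 100% = antibody without LDV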); conditions: HUTS-21 LIBS mAb binding, at 6.7 µM, stronger effect = higher value, binding induced by LDV ligand
[8] = superoxide lowering in aged yeast cells, pilot screen, validation compound set (AID 2706;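 active = superoxide response below 65% of plate, a cut near 3 SD across the whole screen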;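 also: yeast exposed to compound for one week at 30 degrees C before staining; 100% = mean of all compound wells on the same plate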); conditions: S. cerevisiae aging, superoxide DHE fluorescence; at 10 µM; stronger effect = lower value
[9] = target: Beta-adrenergic receptor kinase 1 (Homo sapiens) (UniProt P25098); experiment: GRK2 binders displacing RNA aptamer, biochemical, validation, human GRK2, bead flow cytometry (AID 488806;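 active = aptamer binding inhibition above 30%, about 3 SD of noise from non-fluorescent compounds; inactive = inhibition at or below 30%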); conditions: bead-bound GRK2, FAM-aptamer displacement, at 10 µM, stronger effect = higher value
[10] = target: Beta-2 adrenergic receptor (Homo sapiens) (UniProt P07550); experiment: beta2AR agonists driving receptor internalization, pilot screen, cell-based, FAP fluorogen, flow cytometry, validation set (AID 504459;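 active = percent response above 42, roughly 3 SD of non-fluorescent test compounds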;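 also: agonist-driven loss of surface beta2AR via internalization measured by FAP dye flow cytometry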); conditions: Am2.2-beta2AR cells, FAP surface receptor flow cytometry; at 10 µM; stronger effect = higher value
[11] = target: AP-2 complex subunit beta (Homo sapiens) (UniProt P63010); experiment: inhibitors of arrestin peptide binding to AP2, pilot screen, biochemical, validation set, GST-AP2 beads, flow cytometry (AID 504541;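 active = inhibition above 54%, about 3 SD of non-fluorescent compounds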;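 also: AP2 carries R879A mutation and is captured from E. coli lysate; bead-bound FITC arrestin peptide fluorescence measuring arrestin peptide binding to AP2; 0% = DMSO wells and 100% = excess unlabeled arrestin peptide control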); conditions: FITC arrestin peptide, at 10 µM, stronger effect = higher value, AP2 beta2 appendage fragment, R879A mutant
[12] = yeast V-ATPase proton transport modulators, S. cerevisiae, pHLuorin, HTS validation (AID 504600; in the data active = response above about 15%;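 also: plate controls were DMSO for no effect and reference compound for full effect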); conditions: S. cerevisiae pHLuorin cytosolic pH, at 10 µM, stronger effect = higher value
[13] = test system: anti-desmoglein-3 scFv antibody binding to human DSG3; experiment: inhibitors of anti-DSG3 scFv binding to DSG3, pilot screen, biochemical, validation compound set, bead-based, flow cytometry (AID 588368;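 active = binding below the plate cutoff, the plate median minus 3 SD, with a reading above zero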;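 also: signal is the median channel fluorescence of bead-bound GFP antibody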); conditions: Protein G beads, DSG3-Fc, scFv-GFP binding, at 10 µM, stronger effect = lower value
[14] = inhibitors of fungal efflux pumps CDR1, CDR2, MDR1, pilot screen, validation compound set, multiplex, phenotypic (AID 588506;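 active = efflux inhibition above 0.42, the validation set average plus 4 SD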;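 also: Nile Red retained in cells so higher fluorescence means more efflux inhibition; 0 = negative control wells and 1 = enniatin B 25 µM full block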); conditions: S. cerevisiae pump-expressing triplex, Nile Red efflux flow cytometry; at 10 µM; stronger effect = higher value; the pumps come from Candida albicans
[15] = target: ATP-binding cassette sub-family B member 6 (Homo sapiens) (UniProt Q9NP58); experiment: ABCB6 transporter inhibitors, pilot screen, K562-ABCB6 cells, flow cytometry, validation set (AID 588550;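 active = inhibition above the screen-wide mean plus 3 SD, about 51%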;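 also: 0% = DMSO wells and 100% = benzethonium chloride 70 µM positive control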); conditions: K562-ABCB6 porphyrin accumulation, 1 h, at 10 µM, stronger effect = higher value
[16] = promoters of myeloid differentiation in arrested cells, primary screen, cell-based, GFP/MAC1 double positive, flow cytometry, validation set (AID 588685;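 active = differentiation response of at least 50%, scaled between solvent and reference control, from cells with both markers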;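 also: compound exposure lasts four days before antibody staining and flow analysis; 0% = DMSO wells and 100% = 5 µM fulvestrant positive control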); conditions: ER-HoxA9 marrow cells, stronger effect = higher value, normalized: vehicle 0, fulvestrant 100

Chain of Integrin beta-1 (Homo sapiens) + Integrin alpha-4 (Homo sapiens) (P05556 whole entry, looked up): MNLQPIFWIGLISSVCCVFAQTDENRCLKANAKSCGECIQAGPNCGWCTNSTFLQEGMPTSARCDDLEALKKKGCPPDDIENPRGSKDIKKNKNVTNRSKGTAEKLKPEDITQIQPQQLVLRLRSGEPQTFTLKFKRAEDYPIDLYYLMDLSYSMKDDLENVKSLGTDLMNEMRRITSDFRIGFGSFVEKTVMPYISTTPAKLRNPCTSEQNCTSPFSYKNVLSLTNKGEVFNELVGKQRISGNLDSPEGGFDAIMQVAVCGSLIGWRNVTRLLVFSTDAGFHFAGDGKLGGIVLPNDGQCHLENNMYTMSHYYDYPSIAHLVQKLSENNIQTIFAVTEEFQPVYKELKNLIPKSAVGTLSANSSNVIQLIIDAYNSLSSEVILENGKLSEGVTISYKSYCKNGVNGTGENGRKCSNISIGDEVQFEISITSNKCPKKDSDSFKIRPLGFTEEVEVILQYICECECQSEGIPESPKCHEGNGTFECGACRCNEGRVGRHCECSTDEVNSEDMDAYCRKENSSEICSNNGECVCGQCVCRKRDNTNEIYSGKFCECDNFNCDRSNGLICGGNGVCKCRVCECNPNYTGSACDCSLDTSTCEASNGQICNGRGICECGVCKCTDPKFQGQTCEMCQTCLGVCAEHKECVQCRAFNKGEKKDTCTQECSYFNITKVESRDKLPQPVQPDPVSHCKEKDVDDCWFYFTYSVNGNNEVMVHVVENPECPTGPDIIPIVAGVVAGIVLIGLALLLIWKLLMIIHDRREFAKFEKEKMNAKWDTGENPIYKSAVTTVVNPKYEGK
Chain of Integrin beta-1 (Homo sapiens) + Integrin alpha-4 (Homo sapiens) (P13612 whole entry, looked up): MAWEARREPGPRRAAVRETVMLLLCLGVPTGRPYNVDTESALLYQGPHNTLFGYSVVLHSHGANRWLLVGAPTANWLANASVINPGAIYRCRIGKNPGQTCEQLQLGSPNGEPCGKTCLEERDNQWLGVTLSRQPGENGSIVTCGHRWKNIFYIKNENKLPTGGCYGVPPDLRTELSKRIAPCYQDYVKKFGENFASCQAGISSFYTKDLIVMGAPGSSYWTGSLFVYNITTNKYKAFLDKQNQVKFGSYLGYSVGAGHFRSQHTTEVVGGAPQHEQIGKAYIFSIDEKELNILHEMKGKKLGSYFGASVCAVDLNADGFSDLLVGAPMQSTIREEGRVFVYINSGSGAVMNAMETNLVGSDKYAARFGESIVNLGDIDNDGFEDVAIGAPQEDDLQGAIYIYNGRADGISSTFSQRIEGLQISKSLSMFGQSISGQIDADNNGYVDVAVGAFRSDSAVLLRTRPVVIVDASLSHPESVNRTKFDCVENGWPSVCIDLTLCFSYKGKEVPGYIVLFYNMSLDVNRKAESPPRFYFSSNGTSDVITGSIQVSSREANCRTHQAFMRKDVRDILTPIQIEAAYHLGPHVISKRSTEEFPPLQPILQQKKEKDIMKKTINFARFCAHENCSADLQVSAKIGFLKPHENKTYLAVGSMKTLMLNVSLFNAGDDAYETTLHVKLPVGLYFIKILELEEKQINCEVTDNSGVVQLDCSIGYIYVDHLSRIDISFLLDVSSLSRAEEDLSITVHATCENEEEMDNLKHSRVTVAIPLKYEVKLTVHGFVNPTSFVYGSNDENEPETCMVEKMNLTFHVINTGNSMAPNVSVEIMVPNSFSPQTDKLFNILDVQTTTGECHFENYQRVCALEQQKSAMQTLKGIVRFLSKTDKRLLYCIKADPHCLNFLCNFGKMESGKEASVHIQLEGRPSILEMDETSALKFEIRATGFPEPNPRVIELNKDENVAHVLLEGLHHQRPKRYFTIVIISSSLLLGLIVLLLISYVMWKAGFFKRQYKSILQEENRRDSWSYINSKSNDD
Chain of ATP-binding cassette sub-family B member 6 (Homo sapiens) (Q9NP58 whole entry, looked up): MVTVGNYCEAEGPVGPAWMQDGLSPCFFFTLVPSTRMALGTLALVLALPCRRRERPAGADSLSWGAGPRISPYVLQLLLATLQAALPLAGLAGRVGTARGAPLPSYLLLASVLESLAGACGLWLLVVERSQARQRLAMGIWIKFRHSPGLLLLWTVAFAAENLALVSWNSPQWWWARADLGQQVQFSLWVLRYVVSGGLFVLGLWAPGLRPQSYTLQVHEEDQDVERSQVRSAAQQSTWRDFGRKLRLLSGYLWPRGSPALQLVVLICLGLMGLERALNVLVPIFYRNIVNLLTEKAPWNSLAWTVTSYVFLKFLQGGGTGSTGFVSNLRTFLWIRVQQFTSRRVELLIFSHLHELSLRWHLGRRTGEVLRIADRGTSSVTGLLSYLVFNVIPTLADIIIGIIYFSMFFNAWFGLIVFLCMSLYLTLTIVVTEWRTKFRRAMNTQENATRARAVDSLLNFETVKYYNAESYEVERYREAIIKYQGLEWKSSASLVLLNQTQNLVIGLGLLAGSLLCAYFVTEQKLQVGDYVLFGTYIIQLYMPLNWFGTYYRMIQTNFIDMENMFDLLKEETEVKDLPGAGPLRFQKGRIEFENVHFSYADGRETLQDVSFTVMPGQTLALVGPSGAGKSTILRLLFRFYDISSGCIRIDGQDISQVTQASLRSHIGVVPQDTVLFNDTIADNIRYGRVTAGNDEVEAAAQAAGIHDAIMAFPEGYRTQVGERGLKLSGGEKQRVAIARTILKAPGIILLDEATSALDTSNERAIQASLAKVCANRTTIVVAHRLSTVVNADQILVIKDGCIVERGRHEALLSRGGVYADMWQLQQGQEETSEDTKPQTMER
Chain of Beta-2 adrenergic receptor (Homo sapiens) (P07550 whole entry, looked up): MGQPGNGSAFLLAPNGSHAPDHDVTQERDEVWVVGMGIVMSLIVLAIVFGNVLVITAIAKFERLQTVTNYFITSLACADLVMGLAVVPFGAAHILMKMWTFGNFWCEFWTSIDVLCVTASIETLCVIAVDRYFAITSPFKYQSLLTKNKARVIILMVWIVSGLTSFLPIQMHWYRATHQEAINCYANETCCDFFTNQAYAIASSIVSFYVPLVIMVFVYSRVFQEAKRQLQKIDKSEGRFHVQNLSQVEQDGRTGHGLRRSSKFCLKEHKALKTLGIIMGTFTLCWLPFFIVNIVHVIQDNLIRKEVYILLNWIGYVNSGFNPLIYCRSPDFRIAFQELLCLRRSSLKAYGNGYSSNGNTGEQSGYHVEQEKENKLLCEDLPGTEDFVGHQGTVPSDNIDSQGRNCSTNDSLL
Chain of Beta-adrenergic receptor kinase 1 (Homo sapiens) (P25098 whole entry, looked up): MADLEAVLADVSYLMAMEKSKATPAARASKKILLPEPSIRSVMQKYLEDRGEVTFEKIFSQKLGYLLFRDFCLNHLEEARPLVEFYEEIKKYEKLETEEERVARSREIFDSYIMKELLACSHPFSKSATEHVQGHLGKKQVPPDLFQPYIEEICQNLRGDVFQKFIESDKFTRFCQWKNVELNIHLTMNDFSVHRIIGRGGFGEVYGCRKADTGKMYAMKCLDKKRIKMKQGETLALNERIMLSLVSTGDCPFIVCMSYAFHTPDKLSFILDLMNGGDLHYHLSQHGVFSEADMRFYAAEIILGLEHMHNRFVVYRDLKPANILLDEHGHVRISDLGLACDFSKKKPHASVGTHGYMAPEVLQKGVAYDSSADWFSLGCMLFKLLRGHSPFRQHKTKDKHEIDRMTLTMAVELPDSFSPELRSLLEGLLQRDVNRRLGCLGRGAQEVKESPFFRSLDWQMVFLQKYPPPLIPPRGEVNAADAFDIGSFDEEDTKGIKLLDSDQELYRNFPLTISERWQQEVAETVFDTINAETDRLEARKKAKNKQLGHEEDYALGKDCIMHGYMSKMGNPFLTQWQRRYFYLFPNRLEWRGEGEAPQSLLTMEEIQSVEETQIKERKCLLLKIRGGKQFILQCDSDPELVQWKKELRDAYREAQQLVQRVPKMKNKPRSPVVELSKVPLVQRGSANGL
Chain of AP-2 complex subunit beta (Homo sapiens) (P63010 whole entry, looked up, the tested form may be a part, one chain of several): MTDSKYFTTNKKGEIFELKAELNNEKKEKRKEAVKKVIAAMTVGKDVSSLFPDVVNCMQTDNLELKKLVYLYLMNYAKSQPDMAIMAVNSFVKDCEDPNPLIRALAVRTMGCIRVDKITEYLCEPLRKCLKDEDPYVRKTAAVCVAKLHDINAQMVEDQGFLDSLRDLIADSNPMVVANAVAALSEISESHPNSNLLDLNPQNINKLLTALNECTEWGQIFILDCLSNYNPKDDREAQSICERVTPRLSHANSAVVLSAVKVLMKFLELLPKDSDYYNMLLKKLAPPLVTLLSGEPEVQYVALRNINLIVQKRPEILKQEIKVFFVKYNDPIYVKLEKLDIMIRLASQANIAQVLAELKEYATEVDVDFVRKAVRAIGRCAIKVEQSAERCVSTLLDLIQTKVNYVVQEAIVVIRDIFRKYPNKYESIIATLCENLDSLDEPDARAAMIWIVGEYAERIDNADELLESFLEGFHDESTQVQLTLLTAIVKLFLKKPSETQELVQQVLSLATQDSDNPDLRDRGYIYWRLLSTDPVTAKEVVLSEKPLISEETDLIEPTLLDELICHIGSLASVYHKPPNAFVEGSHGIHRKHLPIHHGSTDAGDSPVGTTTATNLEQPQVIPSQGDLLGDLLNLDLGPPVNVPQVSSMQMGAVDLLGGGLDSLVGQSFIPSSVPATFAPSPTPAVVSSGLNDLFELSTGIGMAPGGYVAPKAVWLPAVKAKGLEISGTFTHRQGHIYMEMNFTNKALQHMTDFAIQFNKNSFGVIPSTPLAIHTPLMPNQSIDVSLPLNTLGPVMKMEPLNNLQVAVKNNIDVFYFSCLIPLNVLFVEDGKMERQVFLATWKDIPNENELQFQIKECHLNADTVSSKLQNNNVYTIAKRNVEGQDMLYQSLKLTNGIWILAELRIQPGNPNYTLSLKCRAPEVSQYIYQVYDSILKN

SMILES: C=CCOc1ccc(C(=O)CC)cc1OC
- percent of DMSO control GFP [1]: 102% (inactive)
- GFP response vs DMSO [2]: 105% (inactive)
- percent response of DMSO control [3]: 104% (inactive)
- GFP response vs DMSO [4]: 106% (inactive)
- GFP response, % of DMSO [5]: 98.6% (inactive)
- double positive events [6]: 60%
- vesicle binding response [6]: 174% (inactive)
- inhibition [7]: 8.29% (inactive)
- superoxide response (% of plate) [8]: 103% (inactive)
- aptamer binding inhibition [9]: 1% (inactive)
- response [10]: 2.91% (inactive)
- inhibition [11]: -8.48% (inactive)
- response [12]: 9.51% (inactive)
- binding (% of control) [13]: 106% (inactive)
- efflux inhibition (fraction of control) [14]: 0.03 (inactive)
- inhibition [15]: -4% (inactive)
- differentiation response [16]: -6.03% (inactive)

SMILES: C[C@]12CC[C@@H]3c4ccc(O)cc4CC[C@H]3[C@@H]1C[C@@H](O)[C@@H]2O[C@@H]1O[C@H](C(=O)O)[C@@H](O)[C@H](O)[C@H]1O
- percent of DMSO control GFP [1]: 90.6% (inactive)
- GFP response vs DMSO [2]: 113% (inactive)
- percent response of DMSO control [3]: 108% (inactive)
- GFP response vs DMSO [4]: 77% (inactive)
- GFP response, % of DMSO [5]: 104% (inactive)
- double positive events [6]: 61.7%
- vesicle binding response [6]: 249% (inactive)
- inhibition [7]: -10% (inactive)
- superoxide response (% of plate) [8]: 109% (inactive)
- aptamer binding inhibition [9]: 4% (inactive)
- response [10]: -7.17% (inactive)
- inhibition [11]: -6.28% (inactive)
- response [12]: -6.58% (inactive)
- binding (% of control) [13]: 105% (inactive)
- efflux inhibition (fraction of control) [14]: 0.12 (inactive)
- inhibition [15]: 8% (inactive)
- differentiation response [16]: -4.91% (inactive)

SMILES: C[C@H]1O[C@@H](O[C@H]2[C@@H](O)C[C@H](O[C@H]3[C@@H](O)C[C@H](O[C@H]4CC[C@@]5(C)[C@H](CC[C@@H]6[C@@H]5C[C@@H](O)[C@]5(C)[C@@H](C7=CC(=O)OC7)CC[C@]65O)C4)O[C@@H]3C)O[C@@H]2C)C[C@H](O)[C@@H]1O
- percent of DMSO control GFP [1]: 100% (inactive)
- GFP response vs DMSO [2]: 105% (inactive)
- percent response of DMSO control [3]: 95.5% (inactive)
- GFP response vs DMSO [4]: 93.7% (inactive)
- GFP response, % of DMSO [5]: 93.7% (inactive)
- double positive events [6]: 62.7%
- vesicle binding response [6]: 151% (inactive)
- inhibition [7]: 11% (inactive)
- superoxide response (% of plate) [8]: 90.7% (inactive)
- aptamer binding inhibition [9]: -2% (inactive)
- response [10]: 12.4% (inactive)
- inhibition [11]: -11.4% (inactive)
- response [12]: 1.64% (inactive)
- binding (% of control) [13]: 103% (inactive)
- efflux inhibition (fraction of control) [14]: -0.07 (inactive)
- inhibition [15]: -10% (inactive)
- differentiation response [16]: 5.67% (inactive)

SMILES: CN(C)CC/C=C1\c2ccccc2COc2ccccc21
- percent of DMSO control GFP [1]: 96% (inactive)
- GFP response vs DMSO [2]: 96.6% (inactive)
- percent response of DMSO control [3]: 90.5% (inactive)
- GFP response vs DMSO [4]: 104% (inactive)
- GFP response, % of DMSO [5]: 109% (inactive)
- double positive events [6]: 68.1%
- vesicle binding response [6]: 176% (inactive)
- inhibition [7]: 20.2% (inactive)
- superoxide response (% of plate) [8]: 93.9% (inactive)
- aptamer binding inhibition [9]: -3% (inactive)
- response [10]: 0.32% (inactive)
- inhibition [11]: -7.94% (inactive)
- response [12]: 3.08% (inactive)
- binding (% of control) [13]: 79% (active)
- efflux inhibition (fraction of control) [14]: -0.04 (inactive)
- inhibition [15]: 6% (inactive)
- differentiation response [16]: -6.96% (inactive)

SMILES: CC[C@]1(O)CC2CN(CCc3c([nH]c4ccccc34)[C@@](C(=O)OC)(c3cc4c(cc3OC)N(C=O)[C@H]3[C@@](O)(C(=O)OC)[C@H](OC(C)=O)[C@]5(CC)C=CCN6CC[C@]43[C@@H]65)C2)C1 (stereo not given in full)
- percent of DMSO control GFP [1]: 103% (inactive)
- GFP response vs DMSO [2]: 98.5% (inactive)
- percent response of DMSO control [3]: 101% (inactive)
- GFP response vs DMSO [4]: 94% (inactive)
- GFP response, % of DMSO [5]: 98.5% (inactive)
- double positive events [6]: 61.8%
- vesicle binding response [6]: 204% (inactive)
- inhibition [7]: 48.7% (inactive)
- superoxide response (% of plate) [8]: 93% (inactive)
- aptamer binding inhibition [9]: 3% (inactive)
- response [10]: 23.4% (inactive)
- inhibition [11]: -4.62% (inactive)
- response [12]: 6.03% (inactive)
- binding (% of control) [13]: 97.2% (inactive)
- efflux inhibition (fraction of control) [14]: 0.12 (inactive)
- inhibition [15]: 112% (active)
- differentiation response [16]: 4% (inactive)
